# High-throughput results as filed in PubChem.
# Rows were chosen to be rich in hits. Some 7% of all compounds tested hit in one or more screens of this group.
# S2 tox = Viability Counterscreen for Primary qHTS for Inhibitors of ATXN expression. Potency, µM (doses to about 56.7 µM), most hits filed as cytotoxic. AID 651635, 2014. hit rate 0.49% among 400,000. S2 cells (HEK-293 line with an ATXN2-luciferase reporter) viability, CellTiter-Fluor protease fluorescence, 24 h; note: potency is the fitted concentration of half-maximal effect; nearly all actives have a fitted effect of over 40% in size
# DRD3 agonist = qHTS of D3 Dopamine Receptor Agonist: qHTS; D(3) dopamine receptor (Homo sapiens), P35462; D3R DiscoveRx beta-arrestin cells, luminescence, 90 min; max activation, %; hit rate 0.58% among 410,000; AID 652048, 2013; in the data active = max activation above about 30%; note: 0% is about no effect
# Target sequence (P35462 whole entry, looked up): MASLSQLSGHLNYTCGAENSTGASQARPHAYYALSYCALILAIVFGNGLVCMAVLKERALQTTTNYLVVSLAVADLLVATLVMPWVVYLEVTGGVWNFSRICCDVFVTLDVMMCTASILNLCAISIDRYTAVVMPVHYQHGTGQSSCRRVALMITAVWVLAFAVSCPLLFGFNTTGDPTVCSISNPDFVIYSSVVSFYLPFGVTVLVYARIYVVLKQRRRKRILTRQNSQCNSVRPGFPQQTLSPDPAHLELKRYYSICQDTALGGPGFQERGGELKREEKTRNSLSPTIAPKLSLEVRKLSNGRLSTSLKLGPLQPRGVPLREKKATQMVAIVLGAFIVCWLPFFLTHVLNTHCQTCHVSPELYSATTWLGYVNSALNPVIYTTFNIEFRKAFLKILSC
#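 Agonist-mode cell screen: cells plated at 1500/well and incubated overnight at 37 °C, then exposed to library compounds for 90 min at 37 °C. Detection reagent was added for 30–60 min at room temperature, and luminescence was read.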
# IL-1B inflam inh = qHTS for Inhibitors of Inflammasome Signaling: IL-1-beta AlphaLISA Primary Screen; THP-1 LPS/ATP IL-1B secretion, AlphaLISA, 16 h; stronger effect = lower value; activity change, % at 57.5 µM; hit rate 4.7% among 360,000; AID 743279, 2014; in the data active = activity change below about -50%; inconclusive = mostly about -30% to -49%; note: % is set by controls: 0 for no effect and ±100 for the full control effect
#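 Secreted IL-1B measured by AlphaLISA bead assay after 16 h compound exposure of THP-1 cells; compounds (final up to 57.5 uM) added 1 h before LPS (250 ng/mL) and ATP (1.25 mM) stimulation; lower signal means less secretion.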
# Integrin act MD = qHTS for Activators of Integrin-Mediated Alleviation for Muscular Dystrophy. alpha7betagal myoblasts, beta-gal FDG fluorescence, 48 h. Potency, µM (titrated, usually from 38.3 µM), inactives show at the top dose activation, usual class: activators. hit rate 0.064% among 350,000. AID 624291, 2012;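 note: potency is the fitted concentration of half-maximal effect; 100% = response of the positive control SU9516; nearly all actives have a fitted effect of over 60% in size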
#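 alpha7betagal+/- myoblasts (passage 13, 250/well) treated 48 h at 37C with compounds at 1:260 dilution of DMSO stock. Lysed, then beta-galactosidase activity read as FDG fluorescence (ex 480/em 540) after 30 min, with pre-read for autofluorescence.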
# D3 antag = qHTS of D3 Dopamine Receptor Antagonist: qHTS; D(3) dopamine receptor (Homo sapiens), P35462; D3R cells, DiscoveRx beta-arrestin luminescence, antagonist mode; stronger effect = lower value; max response, negative = inhibition, %; hit rate 2.5% among 360,000; AID 652054, 2013; in the data active = max response below about -50%; inconclusive = no clear call, values can overlap the other calls; note: % is set by controls: 0 for no effect and ±100 for the full control effect
#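 Cells plated overnight at 1500 cells/well, then exposed to library compounds with dopamine controls for 90 minutes at 37 degrees C. DiscoveRx reagent added for 30–60 minutes at room temperature; luminescence read, quantitative HTS format.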
# ATXN2 expr inh = Primary qHTS for Inhibitors of ATXN expression; hit rate 0.72% among 360,000; HEK-293 ATXN2-luciferase reporter, luminescence, 24 h; Potency, µM (titrated, usually from 57 µM), for inactives: at the highest dose activity change, negative = inhibition, actives largely listed as inhibitors; AID 1745845, 2022; note: potency is the fitted concentration of half-maximal effect; % is set by controls: 0 for no effect and ±100 for the full control effect; nearly all actives have a fitted effect of over 55% in size
#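 qHTS (up to 57 uM final) was run with 24 h compound exposure of reporter cells at 37 °C. Each well was multiplexed: SteadyGlo luminescence measured ATXN2-luciferase expression after a fluorogenic Gly-Phe-AFC viability readout (25 uM final).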
# An asterisk follows results filed as active; i = inactive; ? = inconclusive; · = not tested or not shown; [ ] = another dose, or the depositor's remark. Unless noted, calls come from the whole dose curve; as a rule, active = well fitted curve in the direction sought with a large enough effect; inconclusive = small, poorly fitted or top-dose-only effect, or another doubt; inactive = no such curve, though single readings can be large; an effect the other way counts as inactive or inconclusive.
SMILES,S2 tox,DRD3 agonist,IL-1B inflam inh,Integrin act MD,D3 antag,ATXN2 expr inh
Cc1cccc(N2CCN(c3ccc4cc(S(=O)(=O)N5CCCCC5)ccc4n3)CC2C)c1 (centres undefined),i,-1.6,41.5,0.0%,14.5,-3.5%
COC(=O)c1ccc(C23CC4(C2)[C@H](CN(Cc2ccc(C(F)(F)F)cc2)[C@@H]4c2ccccc2)C3c2ccccc2)cc1 (some centres undefined),i,-7.6,23.7,11.0%,0.0,0.0%
Cn1cnc([N+](=O)[O-])c1Oc1cccc2ccccc12,?,-4.1,·,-53.7%,-6.3,?
c1cncc(-c2nn3c(Cn4nnc5ccccc54)nnc3s2)c1,i,50.9*,-7.1,5.5%,18.8,3.4%
CC(C)c1c(C(=O)N/N=C/c2cccc(OCc3ccc(F)cc3)c2)nnn1-c1nonc1N,i,22.1,-83.2*,13.0%,44.7,-12.4%
CCCCCCCc1nc2nc(C)c(Br)c(=O)n2[nH]1,i,-5.5,17.0,42.6%,-5.0,3.9%
O=c1[nH]c(SCc2nc3ccccc3n2Cc2ccccc2)nc2ccccc12,i,-3.1,4.0,-4.0%,5.6,0.0%
CCn1c(=O)c([N+](=O)[O-])c(NCCN(C)C)c2ccccc21,?,-22.2,-19.9,-14.2%,-58.5*,4.3%
COc1ccc(-c2[nH]ncc2CN2CCCN(c3ccccc3)CC2)c(F)c1,i,-12.1,-62.0*,-19.2%,-3.3,-26.6%
CCO[C@H]1OC(C(=O)NCc2nc3ccccc3[nH]2)=C[C@@H](c2ccc(C(F)(F)F)cc2)[C@@H]1CCCO,?,16.4,?,-11.1%,-15.7,?
CCOC(=O)C1(CC2CC2)CCN(C(=O)c2cc(C3CC3)nc3ccccc23)CC1,i,-1.5,-83.7*,11.8%,2.0,30.9%
C=CCn1cccc(C(=O)Nc2ccc(C)c(C)c2)c1=O,i,-8.4,-78.3*,33.1%,-8.0,55.2%
COc1cc(/C=N/NC(=O)c2ccc(-c3ccccc3)cc2)cc(OC)c1OC,i,1.4,-20.3,3.6%,4.6,-14.8%
CCCCCCn1nc(C(=O)OCC(=O)c2c(N)n(C)c(=O)n(C)c2=O)c2ccccc2c1=O,?,32.0*,?,-30.2%,71.0,-25.4%
O=C(NCCc1ccccc1)c1cccc2c(-c3cccnc3)coc12,i,0.0,-14.7,·,-13.1,2.2%
CCn1nc(C)cc1C(=O)Sc1ccc(Cl)cc1Cl,i,-23.2,-62.5*,-29.1%,-24.6,-26.8%
Cc1ccc(NCC(=O)N/N=C/c2cccc(Oc3ccccc3)c2)cc1,?,22.1,-77.1*,-55.1%,20.9,?
CC(Cc1cccs1)NC(=S)Nc1ccc(Cl)c(Cl)c1 (centres undefined),i,-2.6,-95.3*,23.6%,-4.2,-16.2%
CCc1cc(-c2n[nH]c(C)c2-c2nc3ccccc3n2C)c(O)c(CN2CCN(C)CC2)c1O,?,-5.6,-11.6,-17.0%,-12.2,-22.2%
CCN(CC)C(=O)COc1ccc(/C(C)=N/NC(=O)c2ccccc2Br)cc1,?,-3.9,10.3,9.7%,-21.8,13.6%[11.3 µM]
O=C(NCc1ccc(F)c(F)c1)c1cccc2c(-c3cccnc3)coc12,?,-1.2,-63.2*,·,10.8,-35.3%
CCN(Cc1ccccc1)C(=O)CN1C(=O)c2ccccc2S1(=O)=O,i,3.2,-0.4,11.3%,19.9,3.2%
Nc1c(C(=O)CSc2ccccn2)c(=O)[nH]c(=O)n1C1CC1,i,-4.6,8.3,1.3%,-11.6,10.3%
CCC(COC)Oc1cc(NCc2ccccc2)c2ncn(C(C)C)c2c1 (centres undefined),22.4µM*,4.9,-90.3*,-13.6%,3.6,-3.1%
